Test results from the supplement of paper PMC11732987, “Enantioselective OTUD7B fragment discovery through chemoproteomics screening and high-throughput optimisation” (Communications Chemistry, 2025).

Assays:
Test in all cases: log2 ratio of Biotin-Ahx-Ub-VS probe labelling (fragment/DMSO); higher = less target engagement (more negative = stronger competition), active = hit call of the paper (q ≤ 0.05, log2 ratio ≤ -1)
Conditions in all cases: compound concentration: 200 uM; treatment time: 3 h
USP9X = USP9X (UniProt Q93008)
Summary of the method: (§1)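 Using Biotin-Ahx-Ub-VS at 0.5 µM final for 1 h, DUBs were labelled in HEK293T lysate (495 µg per sample) that had first been treated in triplicate with fragment at 200 µM or vehicle for 3 h. NeutrAvidin enrichment, LysC and trypsin digestion and diaPASEF LC-MS/MS followed. Spectronaut label-free quantities were global-median-normalised. Values are average log2 fragment/vehicle ratios by unpaired t-test, using proteins with ≥2 unique peptides.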

UniProt O00487 = target: UniProt O00487
Summary of the method: as §1

UniProt O00507 = target: UniProt O00507
Summary of the method: as §1

UniProt P51784 = target: UniProt P51784
Summary of the method: as §1

UniProt Q5T2D3 = target: T1, UniProt Q5T2D3
T1 sequence (whole entry): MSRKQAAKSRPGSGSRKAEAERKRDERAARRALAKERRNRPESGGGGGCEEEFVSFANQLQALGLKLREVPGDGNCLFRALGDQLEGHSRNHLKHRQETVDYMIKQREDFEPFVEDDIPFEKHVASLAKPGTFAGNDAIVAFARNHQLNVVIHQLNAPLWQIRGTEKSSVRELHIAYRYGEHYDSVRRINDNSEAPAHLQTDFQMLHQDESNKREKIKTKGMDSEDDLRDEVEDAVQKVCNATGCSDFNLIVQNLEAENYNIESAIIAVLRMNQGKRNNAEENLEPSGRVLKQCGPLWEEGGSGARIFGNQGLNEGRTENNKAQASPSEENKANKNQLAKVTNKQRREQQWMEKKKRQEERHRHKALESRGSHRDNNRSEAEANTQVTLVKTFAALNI
Summary of the method: as §1

UniProt Q8TE49 = target: T2, UniProt Q8TE49
T2 sequence (whole entry): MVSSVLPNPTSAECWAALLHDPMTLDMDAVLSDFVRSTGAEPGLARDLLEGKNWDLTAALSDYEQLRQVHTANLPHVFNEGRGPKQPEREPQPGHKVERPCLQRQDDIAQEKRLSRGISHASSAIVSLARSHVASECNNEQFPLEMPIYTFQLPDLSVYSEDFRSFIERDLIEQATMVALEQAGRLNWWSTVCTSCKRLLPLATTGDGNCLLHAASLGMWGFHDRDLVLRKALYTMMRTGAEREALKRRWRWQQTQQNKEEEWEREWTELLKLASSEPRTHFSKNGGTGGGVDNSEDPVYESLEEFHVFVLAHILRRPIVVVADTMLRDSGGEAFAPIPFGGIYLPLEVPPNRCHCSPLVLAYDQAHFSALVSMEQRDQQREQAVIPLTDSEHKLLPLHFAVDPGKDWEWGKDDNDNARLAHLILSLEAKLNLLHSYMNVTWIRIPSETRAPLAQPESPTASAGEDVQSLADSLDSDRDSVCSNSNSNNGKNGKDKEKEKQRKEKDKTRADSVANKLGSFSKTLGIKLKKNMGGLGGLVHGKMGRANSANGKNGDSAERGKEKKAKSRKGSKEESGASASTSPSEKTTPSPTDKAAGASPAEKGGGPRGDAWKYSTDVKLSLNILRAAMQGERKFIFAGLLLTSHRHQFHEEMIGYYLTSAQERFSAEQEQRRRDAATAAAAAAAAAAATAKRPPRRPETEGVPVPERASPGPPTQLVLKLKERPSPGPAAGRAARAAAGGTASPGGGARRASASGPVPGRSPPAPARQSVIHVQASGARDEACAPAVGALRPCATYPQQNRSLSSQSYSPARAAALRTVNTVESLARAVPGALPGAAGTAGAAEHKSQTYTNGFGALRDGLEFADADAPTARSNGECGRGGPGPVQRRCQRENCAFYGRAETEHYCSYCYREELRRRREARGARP
Summary of the method: as §1

UniProt Q9P2H5 = target: T3, UniProt Q9P2H5
T3 sequence (whole entry): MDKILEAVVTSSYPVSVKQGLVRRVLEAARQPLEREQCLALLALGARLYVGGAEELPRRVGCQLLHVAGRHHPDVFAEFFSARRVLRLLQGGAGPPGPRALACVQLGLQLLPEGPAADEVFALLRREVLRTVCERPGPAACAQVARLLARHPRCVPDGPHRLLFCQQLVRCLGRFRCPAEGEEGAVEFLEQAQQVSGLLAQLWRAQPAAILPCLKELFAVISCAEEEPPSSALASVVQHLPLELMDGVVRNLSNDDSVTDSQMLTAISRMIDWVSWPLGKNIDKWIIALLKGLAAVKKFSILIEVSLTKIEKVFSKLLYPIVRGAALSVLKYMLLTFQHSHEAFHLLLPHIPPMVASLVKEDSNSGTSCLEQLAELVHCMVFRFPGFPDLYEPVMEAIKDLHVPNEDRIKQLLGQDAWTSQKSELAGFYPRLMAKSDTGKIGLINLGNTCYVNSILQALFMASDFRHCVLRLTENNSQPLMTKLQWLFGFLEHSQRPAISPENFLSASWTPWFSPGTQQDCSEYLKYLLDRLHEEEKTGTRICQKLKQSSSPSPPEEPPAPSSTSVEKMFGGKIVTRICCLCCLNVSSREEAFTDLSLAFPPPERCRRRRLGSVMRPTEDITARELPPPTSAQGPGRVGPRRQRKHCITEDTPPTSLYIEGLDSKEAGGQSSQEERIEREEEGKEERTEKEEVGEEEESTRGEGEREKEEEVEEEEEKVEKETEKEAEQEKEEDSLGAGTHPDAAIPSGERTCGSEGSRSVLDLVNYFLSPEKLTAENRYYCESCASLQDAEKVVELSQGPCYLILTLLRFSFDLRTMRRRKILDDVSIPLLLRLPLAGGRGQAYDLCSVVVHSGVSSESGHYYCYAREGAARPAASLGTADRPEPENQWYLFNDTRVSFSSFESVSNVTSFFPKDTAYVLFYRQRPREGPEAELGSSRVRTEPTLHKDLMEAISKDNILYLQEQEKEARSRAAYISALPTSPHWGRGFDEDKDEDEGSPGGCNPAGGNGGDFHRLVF
Summary of the method: as §1

UniProt Q9UGI0 = target: T4, UniProt Q9UGI0
T4 sequence (whole entry): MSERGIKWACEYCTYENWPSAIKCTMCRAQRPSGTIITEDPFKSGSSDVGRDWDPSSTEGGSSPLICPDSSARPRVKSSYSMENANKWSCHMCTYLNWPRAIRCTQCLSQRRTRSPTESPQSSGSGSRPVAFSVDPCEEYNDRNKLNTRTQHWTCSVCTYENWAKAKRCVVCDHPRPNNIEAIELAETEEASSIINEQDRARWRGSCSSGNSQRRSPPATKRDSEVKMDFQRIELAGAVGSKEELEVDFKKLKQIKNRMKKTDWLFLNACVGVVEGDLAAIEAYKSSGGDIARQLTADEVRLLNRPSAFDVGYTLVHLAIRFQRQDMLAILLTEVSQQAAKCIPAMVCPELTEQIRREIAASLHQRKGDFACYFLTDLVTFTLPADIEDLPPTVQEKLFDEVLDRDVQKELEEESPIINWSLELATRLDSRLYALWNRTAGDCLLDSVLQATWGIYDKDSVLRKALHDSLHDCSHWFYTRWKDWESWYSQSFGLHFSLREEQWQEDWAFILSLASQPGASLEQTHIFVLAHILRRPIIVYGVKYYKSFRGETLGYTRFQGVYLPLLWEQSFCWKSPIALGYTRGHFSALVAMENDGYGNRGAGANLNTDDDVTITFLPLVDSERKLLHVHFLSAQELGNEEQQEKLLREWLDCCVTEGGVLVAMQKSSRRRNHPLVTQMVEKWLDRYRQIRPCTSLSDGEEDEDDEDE
Summary of the method: as §1

YOD1 = target: T5, YOD1 (UniProt Q5VVQ6)
T5 sequence (whole entry): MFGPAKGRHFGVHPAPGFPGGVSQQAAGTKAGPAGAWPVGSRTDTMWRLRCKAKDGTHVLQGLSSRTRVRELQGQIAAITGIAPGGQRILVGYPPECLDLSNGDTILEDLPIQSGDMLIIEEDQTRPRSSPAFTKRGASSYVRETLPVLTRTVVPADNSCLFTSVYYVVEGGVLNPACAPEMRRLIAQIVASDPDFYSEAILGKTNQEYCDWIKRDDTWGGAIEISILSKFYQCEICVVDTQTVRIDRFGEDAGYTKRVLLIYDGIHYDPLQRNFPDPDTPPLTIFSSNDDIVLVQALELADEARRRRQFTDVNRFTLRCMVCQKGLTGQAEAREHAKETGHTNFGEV
Summary of the method: as §1

Measured: log2 ratio of Biotin-Ahx-Ub-VS probe labelling

Chain of UniProt P51784 (P51784 whole entry): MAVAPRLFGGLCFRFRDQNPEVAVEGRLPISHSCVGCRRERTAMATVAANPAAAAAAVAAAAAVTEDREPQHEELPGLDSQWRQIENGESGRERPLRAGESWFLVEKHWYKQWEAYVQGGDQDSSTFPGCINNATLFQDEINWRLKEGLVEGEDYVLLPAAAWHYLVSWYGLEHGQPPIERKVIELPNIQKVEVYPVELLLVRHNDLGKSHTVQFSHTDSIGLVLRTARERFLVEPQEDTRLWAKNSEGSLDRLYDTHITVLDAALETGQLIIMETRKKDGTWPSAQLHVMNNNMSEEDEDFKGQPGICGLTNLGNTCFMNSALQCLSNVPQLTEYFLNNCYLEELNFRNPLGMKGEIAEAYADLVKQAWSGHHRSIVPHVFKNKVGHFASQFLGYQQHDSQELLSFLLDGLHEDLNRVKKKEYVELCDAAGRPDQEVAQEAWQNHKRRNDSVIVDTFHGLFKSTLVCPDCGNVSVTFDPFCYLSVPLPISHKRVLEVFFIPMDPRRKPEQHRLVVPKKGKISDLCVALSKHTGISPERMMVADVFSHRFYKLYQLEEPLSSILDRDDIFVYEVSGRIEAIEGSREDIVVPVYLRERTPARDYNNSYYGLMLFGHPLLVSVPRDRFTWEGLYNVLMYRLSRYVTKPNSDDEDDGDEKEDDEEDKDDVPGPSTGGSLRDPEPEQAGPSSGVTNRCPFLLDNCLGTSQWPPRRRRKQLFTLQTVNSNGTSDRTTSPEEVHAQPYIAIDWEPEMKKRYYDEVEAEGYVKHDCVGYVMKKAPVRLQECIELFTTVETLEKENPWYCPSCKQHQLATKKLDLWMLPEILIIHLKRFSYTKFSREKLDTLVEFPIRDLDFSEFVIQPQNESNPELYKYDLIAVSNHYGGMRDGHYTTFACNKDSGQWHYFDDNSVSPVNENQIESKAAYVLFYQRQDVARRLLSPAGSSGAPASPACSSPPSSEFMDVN
Chain of USP9X (Q93008 whole entry, the tested form may be a part): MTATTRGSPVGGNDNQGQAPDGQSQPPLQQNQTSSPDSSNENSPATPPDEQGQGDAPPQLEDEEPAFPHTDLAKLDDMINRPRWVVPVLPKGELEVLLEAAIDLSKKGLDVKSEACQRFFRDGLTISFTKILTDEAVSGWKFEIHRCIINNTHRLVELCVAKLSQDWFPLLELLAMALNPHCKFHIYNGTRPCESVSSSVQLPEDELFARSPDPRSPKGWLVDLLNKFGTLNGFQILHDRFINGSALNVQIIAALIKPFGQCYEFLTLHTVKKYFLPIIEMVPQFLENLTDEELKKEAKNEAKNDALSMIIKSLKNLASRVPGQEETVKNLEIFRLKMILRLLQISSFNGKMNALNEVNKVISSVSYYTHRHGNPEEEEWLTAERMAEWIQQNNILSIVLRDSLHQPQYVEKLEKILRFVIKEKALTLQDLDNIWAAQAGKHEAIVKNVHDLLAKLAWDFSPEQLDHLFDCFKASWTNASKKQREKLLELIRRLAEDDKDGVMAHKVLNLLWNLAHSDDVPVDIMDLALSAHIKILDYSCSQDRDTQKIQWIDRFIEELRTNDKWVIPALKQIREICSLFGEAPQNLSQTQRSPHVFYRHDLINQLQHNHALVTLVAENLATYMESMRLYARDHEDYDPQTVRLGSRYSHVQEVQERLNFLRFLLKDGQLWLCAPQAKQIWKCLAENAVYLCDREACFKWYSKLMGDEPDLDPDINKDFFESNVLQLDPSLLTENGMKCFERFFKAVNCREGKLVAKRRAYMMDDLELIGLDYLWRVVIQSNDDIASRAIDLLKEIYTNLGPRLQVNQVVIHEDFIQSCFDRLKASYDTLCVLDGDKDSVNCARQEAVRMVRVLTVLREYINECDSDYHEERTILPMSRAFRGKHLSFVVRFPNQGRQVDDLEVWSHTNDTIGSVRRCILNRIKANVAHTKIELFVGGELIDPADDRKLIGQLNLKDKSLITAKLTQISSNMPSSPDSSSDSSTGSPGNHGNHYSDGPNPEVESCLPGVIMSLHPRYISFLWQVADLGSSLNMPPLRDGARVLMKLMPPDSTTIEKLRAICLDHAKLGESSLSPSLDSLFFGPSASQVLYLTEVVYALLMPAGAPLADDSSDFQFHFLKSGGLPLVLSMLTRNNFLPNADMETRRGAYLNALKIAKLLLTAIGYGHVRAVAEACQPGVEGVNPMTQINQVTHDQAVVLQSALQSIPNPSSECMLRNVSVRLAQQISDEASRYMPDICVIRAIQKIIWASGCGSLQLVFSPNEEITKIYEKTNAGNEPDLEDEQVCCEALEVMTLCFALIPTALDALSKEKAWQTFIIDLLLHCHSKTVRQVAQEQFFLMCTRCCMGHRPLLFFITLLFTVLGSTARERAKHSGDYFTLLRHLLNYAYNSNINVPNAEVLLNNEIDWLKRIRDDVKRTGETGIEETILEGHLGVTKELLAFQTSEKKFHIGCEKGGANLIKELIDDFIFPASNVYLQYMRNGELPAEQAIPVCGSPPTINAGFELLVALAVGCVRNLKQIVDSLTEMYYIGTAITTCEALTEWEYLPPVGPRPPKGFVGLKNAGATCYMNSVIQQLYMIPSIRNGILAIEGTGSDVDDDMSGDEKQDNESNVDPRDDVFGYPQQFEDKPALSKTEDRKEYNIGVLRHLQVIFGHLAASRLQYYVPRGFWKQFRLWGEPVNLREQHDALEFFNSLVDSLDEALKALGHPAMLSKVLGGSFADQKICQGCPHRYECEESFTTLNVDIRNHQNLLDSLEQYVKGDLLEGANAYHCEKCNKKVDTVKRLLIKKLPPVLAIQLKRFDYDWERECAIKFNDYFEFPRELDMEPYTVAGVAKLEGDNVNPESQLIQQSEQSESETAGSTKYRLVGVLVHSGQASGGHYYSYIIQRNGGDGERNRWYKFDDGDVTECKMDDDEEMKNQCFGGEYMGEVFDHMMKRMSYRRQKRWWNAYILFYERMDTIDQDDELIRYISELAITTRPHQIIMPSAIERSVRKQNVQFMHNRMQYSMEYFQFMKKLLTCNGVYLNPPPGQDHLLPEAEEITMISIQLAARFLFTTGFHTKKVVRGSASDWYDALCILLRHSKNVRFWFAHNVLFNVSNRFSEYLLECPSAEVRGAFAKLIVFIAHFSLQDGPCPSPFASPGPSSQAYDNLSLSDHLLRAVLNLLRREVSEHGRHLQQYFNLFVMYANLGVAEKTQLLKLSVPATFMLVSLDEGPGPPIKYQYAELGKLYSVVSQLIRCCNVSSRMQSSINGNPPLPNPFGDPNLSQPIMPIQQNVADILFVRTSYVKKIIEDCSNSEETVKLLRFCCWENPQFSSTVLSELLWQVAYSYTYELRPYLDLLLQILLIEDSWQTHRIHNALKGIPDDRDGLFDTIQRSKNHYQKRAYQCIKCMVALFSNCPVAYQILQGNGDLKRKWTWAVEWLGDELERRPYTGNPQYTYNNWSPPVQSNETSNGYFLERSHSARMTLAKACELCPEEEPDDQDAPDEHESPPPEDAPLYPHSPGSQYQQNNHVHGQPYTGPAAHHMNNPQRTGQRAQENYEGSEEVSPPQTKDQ
Chain of UniProt O00487 (O00487 whole entry): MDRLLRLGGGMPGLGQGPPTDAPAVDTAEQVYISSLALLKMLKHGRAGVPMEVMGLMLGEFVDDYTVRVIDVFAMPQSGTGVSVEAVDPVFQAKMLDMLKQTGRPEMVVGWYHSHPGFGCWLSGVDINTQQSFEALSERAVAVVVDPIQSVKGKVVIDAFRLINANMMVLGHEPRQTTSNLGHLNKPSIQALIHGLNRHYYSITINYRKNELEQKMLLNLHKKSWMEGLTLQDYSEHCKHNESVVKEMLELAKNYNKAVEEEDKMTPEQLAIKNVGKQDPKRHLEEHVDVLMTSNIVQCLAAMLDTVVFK

Cl.O=C(CCl)NCCN1CCc2ccccc21
inactive: USP9X -0.798 | UniProt O00487 -0.255 | UniProt O00507 -0.631 | UniProt P51784 -0.722 | UniProt Q5T2D3 -0.805 | UniProt Q8TE49 -0.934 | UniProt Q9P2H5 -0.844 | UniProt Q9UGI0 -0.971 | YOD1 -0.814
